From PubChem BioAssay
This is a sample that favours compounds with a hit; in the whole collection about 9.2% have one here.
NPC1 promoter act = activators of NPC1 promoter. Huh7 NPC1 promoter luciferase reporter, 24 h. Potency, µM (series often up to 9.22 µM), inactives show top-dose activation, hits mostly activators. AID 485313. 2.4% of 320,000 active; note: % of control where 0% means no effect; nearly all actives have a fitted effect of over 60% in size
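Readout is luciferase luminescence, reflecting NPC1 promoter activation in stably transfected Huh7 cells after 24 h compound exposure at 37 °C in reduced-serum medium with 10% FBS.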
FLuc counter = counter-screen for miR-21 project: firefly luciferase inhibitors or activators; P08659; purified FLuc, Km substrates, luminescence inhibition; Potency, µM (titrated, usually from 57.5 µM), for the others: at the top dose activity change, negative = inhibition, usual class: inhibitors; 6.9% of 360,000 active;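 note: plate controls were vehicle for no effect and reference inhibitor for full effect; nearly all actives have a fitted effect of over 55% in size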
Target sequence (P08659 whole entry, looked up): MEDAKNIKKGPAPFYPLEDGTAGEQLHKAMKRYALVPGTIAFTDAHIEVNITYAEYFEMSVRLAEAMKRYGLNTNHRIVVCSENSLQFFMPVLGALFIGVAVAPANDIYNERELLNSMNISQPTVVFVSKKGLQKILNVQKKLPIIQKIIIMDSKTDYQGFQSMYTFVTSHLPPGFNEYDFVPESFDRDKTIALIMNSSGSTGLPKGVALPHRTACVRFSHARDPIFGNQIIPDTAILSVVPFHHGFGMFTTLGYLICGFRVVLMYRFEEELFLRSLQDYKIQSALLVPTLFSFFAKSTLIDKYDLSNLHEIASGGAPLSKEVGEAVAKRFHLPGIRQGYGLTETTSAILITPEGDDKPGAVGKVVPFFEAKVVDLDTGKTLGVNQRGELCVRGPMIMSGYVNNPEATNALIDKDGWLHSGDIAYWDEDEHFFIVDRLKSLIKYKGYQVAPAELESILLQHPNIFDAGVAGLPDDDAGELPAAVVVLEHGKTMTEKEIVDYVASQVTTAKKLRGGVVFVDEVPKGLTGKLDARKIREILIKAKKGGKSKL
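Biochemical qHTS of compounds, final roughly 60 µM downward over six points, against 10 nM purified firefly luciferase using Km concentrations of substrates (10 uM D-luciferin, 10 uM ATP) in Tris acetate pH 7.5 buffer; luminescence output.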
ELG1 genotox = inducers of genotoxicity in HEK293T ELG1-luciferase cells; HEK293T ELG1-luciferase reporter, luminescence, 16 h; Potency, µM (series often up to 46 µM), for the others: top-dose activity change, positive = activation, actives largely listed as activators; 1.3% of 330,000 active; AID 504466; note: % of control where 0% means no effect; nearly all actives have a fitted effect of over 60% in size
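Cells (2,000/well) expressing the ELG1-luciferase fusion are dosed by pin tool and kept 16 hr at 37 °C, 5% CO2. Signal comes from ONE-Glo luciferase reagent after 30 min at room temperature.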
ELG1 DNA repair = ELG1-dependent DNA repair inhibition. HEK293T ELG1-luciferase reporter, luminescence, 16 h; DNA damage induced by 5-fluorouridine. Potency, µM (doses to about 46.1 µM), for inactives: top-dose activity change, negative = inhibition, most hits filed as inhibitors. AID 504467. 2.3% of 330,000 active; note: % is set by controls: 0 for no effect and ±100 for the full control effect; nearly all actives have a fitted effect of over 55% in size
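Cells (2,000 per well) received 5-fluorouridine plus test compound or DMSO and were incubated 16 hr at 37 °C, 5% CO2. Luciferase activity was read by luminescence 30 min after ONE-Glo addition; signal suppression marked inhibition of damage-induced ELG1 function.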
SMN2 splice enh = enhancers of SMN2 splice variant expression; AID 1458; HEK293 SMN2-luciferase splicing reporter, luminescence, 30-36 h; 2.8% of 210,000 active; Potency, µM (series often up to 46.1 µM), inactives show at the top dose activity change, positive = activation, actives largely listed as activators; note: % of control where 0% means no effect; nearly all actives have a fitted effect of over 55% in size
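HEK293 cells carry an SMN2 minigene-luciferase reporter in which exon 7 inclusion puts luciferase in frame. Cells were seeded at 2000 cells/well, attached for 10-12 hours, then exposed to compounds for 30-36 hours at 37C before ONE-Glo luminescence.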
Rab9 prom act = Rab9 promoter activation | Potency, µM (series often up to 9.22 µM), for inactives: at the top dose activation, negative = inhibition, actives largely listed as activators | Huh7 Rab9 promoter-luciferase reporter, luminescence, 24 h | 2.8% of 320,000 active; note: % of control where 0% means no effect; nearly all actives have a fitted effect of over 60% in size
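Rab9 promoter-driven luciferase in stably transfected Huh7 cells; 1500 cells/well rested 2 h, exposed to compound in DMSO for 24 h at 37 °C, 5% CO2. Luminescence read 10 min after adding luciferase reagent at ambient temperature.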
* marks the source's active call; other numbers are inactive results; ? = inconclusive; / = no result given. Calls come from the whole dose curve; as a rule, active = well fitted curve in the direction sought with a large enough effect; inconclusive = small, poorly fitted or top-dose-only effect, or another doubt; inactive = no such curve, though single readings can be large; an effect the other way counts as inactive or inconclusive. Potency is the fitted concentration of half-maximal effect.

SMILES | NPC1 promoter act | FLuc counter | ELG1 genotox | ELG1 DNA repair | SMN2 splice enh | Rab9 prom act
COC1=C/C(=C/c2c(N)n3nc(-c4ccc(C)cc4)sc3nc2=O)C=CC1=O | 19% | 15µM* | ? | ? | ? | 28%
COc1cccc2sc3ccc(NCc4ccc5c(c4)OCO5)cc3c(=O)c12 | 2% | ? | 4% | 13% | / | 3%
CCc1ccc(C(=O)c2cncc(Br)c2)cc1 | / | 17µM* | / | / | ? | /
COC(=O)c1cnn(-c2ccc(C(=O)Nc3cc(OC)c(OC)c(OC)c3)cc2)c1N | / | -7% | / | / | / | /
Cc1cc(C(=O)CN2C(=O)C(=O)N(CC(C)C)C2=O)c(C)n1-c1ccccc1F | 2% | 17µM* | 5% | ? | 16% | 23%
N#C/C(=C\c1ccc(N2CCOCC2)cc1)c1ccccc1 | 2.8µM* | ? | 4.1µM* | ? | 3.2µM* | 1µM*
N#Cc1nc(Nc2cccc(Cl)c2)c2ncn(C3CCCC3)c2n1 | 3.5µM* | 1.3µM* | ? | ? | / | 1%
O=[N+]([O-])c1ccc(Cl)c(S(=O)(=O)Nc2cccc(-c3ccc(N4CCOCC4)nn3)c2)c1 | ? | 2.4µM* | 10µM* | ? | / | ?
CCOC(=O)c1c(C)[nH]c(C(=O)OCC(=O)NCc2ccccc2)c1C | / | / | 0% | 0% | / | /
CC(OC(=O)/C(C#N)=C/c1ccc(N(C)C)cc1)C(=O)N(C)c1ccccc1 (stereo unspecified) | 0% | ? | -2% | -6% | / | -9%
CCN(C[C@H]1N[C@@](C)(C(=O)OC)[C@H]2C(=O)N(C)C(=O)[C@@H]12)S(=O)(=O)c1ccc(C(F)(F)F)cc1 | / | / | 0% | -1% | / | /
Cc1c(NC(=S)N/N=C/c2cc([N+](=O)[O-])ccc2O)c(=O)n(-c2ccccc2)n1C | -3% | 27µM* | -12% | ? | / | -3%
CCOc1ccc2nc(N3CCC(C(=O)Nc4ccccc4CC)CC3)sc2c1 | / | -12% | / | / | 22% | /
Brc1ccc(-c2csc(-c3ccncc3)n2)cc1 | 25% | 4.8µM* | ? | ? | ? | ?
CCO[C@H]1OC(C(=O)N2CCN(C)CC2)=C[C@@H](C2CC2)[C@@H]1CCCO | -6% | 0% | 7% | 16% | / | 4%
O=C(Cn1cnc2c(nnn2Cc2ccc(F)cc2)c1=O)Nc1ccccc1 | 2% | -2% | 9% | -4% | / | -3%
CN(C)c1nnnn1Cc1ccc(Cl)cc1Cl | -3% | -4% | -4% | -8% | -6% | -1%
Cn1cc(C[C@H](C(=O)O)N2C(=O)c3ccc(C(=O)O)cc3C2=O)c2ccccc21 | 0% | 0% | / | / | / | 0%
O=C(CS(=O)(=O)c1ccccc1)Nc1nc(-c2ccc(F)cc2)cs1 | -6% | ? | -2% | ? | -27% | -2%
COc1ccc(-c2cc(-c3nnc(COC(=O)C4CC4)o3)c3ccccc3n2)cc1OC | -2% | ? | -3% | 7.3µM* | 15% | -3%
CCNC(=O)COC(=O)c1cc(S(=O)(=O)N2CCCc3ccccc32)ccc1Cl | -4% | 2% | -1% | -3% | / | 0%
Cc1ccccc1C1=NC(c2ccc(F)cc2F)ON1 (stereo unspecified) | 1% | 24µM* | 11µM* | ? | 35% | 24%
Cc1ccc(C2CC(C(F)(F)F)n3nc(C(=O)NCc4c(C)nn(C)c4C)c(Cl)c3N2)cc1 (stereo unspecified) | -7% | 2% | -4% | 12µM* | -48% | -14%
O=C(CSc1ncc(S(=O)(=O)c2ccc(Br)cc2)c(=O)[nH]1)NCc1ccc(Cl)cc1 | / | 8.5µM* | / | / | 5% | /
Clc1ccc(C2Nc3cccc4cccc(c34)N2)cc1Cl | 26% | 24µM* | -3% | 0% | / | 16%
SMILES | NPC1 promoter act | FLuc counter | ELG1 genotox | ELG1 DNA repair | SMN2 splice enh | Rab9 prom act
CCC1=C2CC[C@H]3C(=O)N(c4ccccc4)C(=O)[C@H]3[C@H]2[C@@]2(C)C(=O)N(CC(=O)OC)C(=O)N2C1=O | / | / | / | / | -3% | /
C=CCn1cccc(C(=O)Nc2ccc(C)c(Cl)c2)c1=O | 2.5µM* | 9.5µM* | ? | ? | / | ?
CC1CCCCN1C(=O)CCS(=O)(=O)c1cc2c(cc1Cl)NC(=O)CO2 (stereo unspecified) | -2% | -6% | -1% | 12% | / | 3%
C=CCN(C(=O)CSC1=NC(=O)CN1C(C)=O)c1nc(C)c(-c2ccccc2)s1 | 6% | 6.7µM* | 10% | ? | ? | -36%
CCn1nnc2cc(C(=O)NCCc3ccccc3F)ccc21 | 0.32µM* | 1.1µM* | ? | ? | / | 0.4µM*
COc1ccc(-c2nnc(SCC(=O)c3cc(C)n(Cc4cccs4)c3C)o2)cc1 | -1% | ? | 5% | 3% | -13% | 3%
O=C(Nc1ccc(N2CCOCC2)nc1)c1cccs1 | ? | ? | 16% | ? | 11µM* | 2.5µM*
CS(=O)(=O)c1cnc2c(-c3ccc(F)cc3)cnn2c1N | 0.79µM* | 2.4µM* | ? | ? | ? | 1.1µM*
CCOC(=O)c1[nH]c2ccc(OC)cc2c1NC(=O)c1ccc(OC)c(OC)c1 | -8% | -16% | 1% | ? | -1% | -2%
CC(=O)Cn1ncc(N(C)Cc2ccccc2)c(Cl)c1=O | ? | 17µM* | ? | ? | / | ?
CC1(C)Cc2c(sc(NC(=O)c3ccc4ncsc4c3)c2C(N)=O)C(C)(C)N1 | ? | ? | 16µM* | ? | ? | ?
O=C(c1ccccc1)C1CCN(C(=O)c2ccco2)CC1 | 3% | 2% | 5% | -1% | / | 15%
Cc1ccc(C)c(OCC(=O)O/N=C(\N)c2ccccn2)c1 | 3.2µM* | 17µM* | ? | ? | ? | ?
Cc1cc(/C=C2\SC(=S)N(C)C2=O)c(C)n1-c1cccc(O)c1 | ? | 1.1µM* | ? | ? | / | 15%
CC1CCOC(c2coc3ccccc3c2=O)O1 (stereo unspecified) | ? | 13µM* | ? | ? | 10µM* | ?
O=C(O)/C=C/C(=O)Nc1ccc(C(=O)c2ccccc2)cc1 | -4% | 3% | -2% | ? | / | -1%
CC(C)C1Cc2nc(Cl)c(C#N)cc2CO1 (stereo unspecified) | 1% | 0% | 1% | 13% | / | -10%
CC(C)(C)c1csc(NC(=O)c2ccc(Cl)s2)n1 | ? | 6.7µM* | 4% | 15% | -17% | ?
Cc1ccc(CCNC(=O)C2CCC(=O)N(Cc3cccc(F)c3)C2)cc1 (stereo unspecified) | -1% | -4% | 10% | ? | / | 1%
COc1ccc(C(=O)/C=C/c2ccc(OC)c(COc3ccccc3F)c2)cc1 | -1% | ? | -1% | ? | -46% | -2%
CC(=O)Nc1ccc(NC(=O)c2cc3sccc3n2Cc2ccc(Cl)cc2)cc1 | / | -2% | / | / | -5% | /
